Compounds without any hit were thinned out: in the full panel of roughly 83,000, 20% have a hit.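 Assay: single dose, 48 h. Readout: percent growth (0 = no net growth; negative = cell death). Active: <10.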 Unmarked numbers belong to inactive results. Active and inactive are the calls of the source.

What all share (assay): NCI-60 one-dose screen, 48 h (100 = growth as untreated, 0 = no growth, -100 = all killed)
The test system of assay [1] is HCT-15 colon. The note with it: 10 µM.
The test system of assay [2] is HT29 colon. The settings on record: 10 µM.
Assay [3] relates to SNB-75 CNS. The note with it: 10 µM.
Assay [4] relates to U251 CNS. The note with it: 10 µM.
The subject of assay [5] is PC-3 prostate. The settings on record: 10 µM.
Assay [6] deals with SK-MEL-5 melanoma. The settings on record: 10 µM.
In assay [7] the test system is UACC-62 melanoma. The settings on record: 10 µM unless noted.
Assay [8] concerns LOX IMVI melanoma. The note with it: 10 µM.
Assay [9] concerns SK-MEL-28 melanoma. The settings on record: 10 µM.
Assay [10] relates to SK-MEL-2 melanoma. The settings on record: 10 µM.
In assay [11] the test system is EKVX NSCLC. The settings on record: 10 µM.
The subject of assay [12] is SN12C renal. The note with it: 10 µM.
The subject of assay [13] is TK-10 renal. The settings on record: 10 µM unless noted.
The subject of assay [14] is ACHN renal. The settings on record: 10 µM.
For assay [15], the system named is CAKI-1 renal. The settings on record: 10 µM.
In assay [16] the test system is A498 renal. The note with it: 10 µM.
The subject of assay [17] is CCRF-CEM leukemia. The settings on record: 10 µM.
Assay [18] relates to MOLT-4 leukemia. The settings on record: 10 µM.
The subject of assay [19] is UO-31 renal. The note with it: 10 µM.

Turning to `COC(=O)c1cc(-c2ccc(Cl)c(Cl)c2)[nH]c(=O)c1C#N`, the growth in [1] was 96.3%; in assay [2], 107%; in assay [3] it was 99.2%; in assay [4], 97.3%; in assay [5], 102%; in [6], 98.9%. Moreover, the growth in assay [7] is 90.9%; in [8], 101%; in [9], 100%; in assay [10] it was 120%; in [11], 94.4%; in [12], 93.7%. The growth was 103% in [13]; 94.8% in assay [14]; 87.5% in assay [15]; 125% in assay [16]; 104% in [17]; 107% in [18].
With `COc1ccc(C2OC(N)=C(O)C2=O)cc1OC` (centres undefined), the growth in [1] was 101%; in assay [2], 108%; in assay [3], 101%; in assay [4] it was 111%; in [5], 97.2%; in assay [6] it was 102%. The growth in assay [7] is 93.7%; in [8], 102%; in [9], 105%; in assay [10], 117%; in assay [11], 94.3%; in [12], 96.1%. Further, the growth is 104% in [13]; 96.9% in assay [14]; 92.7% in assay [15]; 109% in [16]; 98.2% in assay [17]; 109% in assay [18].
Turning to `COc1ccc2c(c1)CCc1c-2n[nH]c1-c1[nH]nc2c1CCc1cc(OC)ccc1-2`, the growth was 35.6% in assay [1]; 52.3% in assay [2]; 29.3% in assay [3]; 54.2% in assay [4]; 50.4% in assay [5]; 37.2% in assay [6]. Besides, the growth is 25.8% in assay [7]; 43.8% in assay [8]; 58.7% in [9]; 61.7% in assay [10]; 59.8% in assay [11]; 91.6% in [12]. Further, the growth was 109% in assay [13]; 57.8% in assay [14]; 53.2% in assay [15]; 109% in assay [16]; 41.8% in assay [17]; 50.4% in [18].
For the molecule `Cc1cc2nc(CC(=O)c3cccc([N+](=O)[O-])c3)c(=O)[nH]c2cc1C`, the growth is 77% in [1]; 68.2% in assay [2]; 96.1% in assay [3]; 95.1% in assay [4]; 68% in assay [5]; 97.9% in assay [6]. For the same molecule, the growth in [7] was 65%; in assay [9], 97.7%; in assay [10], 95.4%; in [11], 59.9%; in assay [12] it was 86.5%; in assay [13], 115%. Besides, the growth was 87.3% in assay [14]; 76.5% in assay [15]; 127% in assay [16]; 76.3% in assay [17]; 83.4% in assay [18].
For the molecule `CC(=O)Nc1c(C)cc(C)cc1C`, the growth in assay [1] is 102%; in assay [2], 119%; in assay [3] it was 89.2%; in assay [4], 99.3%; in assay [5], 103%; in assay [6] it was 100%. Besides, the growth is 107% in [7]; 112% in assay [9]; 102% in assay [10]; 101% in assay [11]; 111% in assay [12]; 95.5% in assay [19]. In addition, the growth in [13] is 104%; in assay [14] it was 107%; in [15] it was 91.6%; in [16] it was 109%; in assay [17] it was 107%; in assay [18], 97.2%.
On to `CC1(O)OC(COc2ccc(Cl)cc2)COC1O` (centres undefined), for which the growth is 103% in assay [1]; 116% in assay [2]; 112% in [3]; 100% in assay [4]; 107% in assay [5]; 101% in assay [6]. Moreover, the growth in assay [7] was 89.8%; in [8], 98.9%; in [9], 107%; in assay [10], 126%; in assay [11] it was 94.7%; in assay [12] it was 101%. Besides, the growth is 108% in [13]; 103% in assay [14]; 90.1% in assay [15]; 100% in assay [16]; 98.7% in assay [17]; 60.9% in [18].
Take `CC(C)=C(NC(=O)c1ccccc1)C(=O)O`: the growth in assay [1] was 104%; in assay [2], 99.6%; in assay [3], 108%; in assay [4] it was 114%; in [5] it was 87.8%; in assay [6] it was 99%. The growth in assay [8] is 101%; in assay [9], 108%; in assay [10] it was 98.3%; in assay [11], 118%; in assay [19], 101%; in [13] it was 106%. Besides, the growth is 106% in assay [14]; 103% in assay [15]; 90.5% in assay [16]; 7.71% (active) in [17]; 12.1% in [18].
On to `Clc1ccc(-c2nnc(-c3cccc4ccccc34)o2)cc1`, for which the growth in assay [1] is 80.1%; in [2], 89.3%; in assay [3], 76.8%; in assay [4] it was 90.2%; in assay [5], 82.4%; in [6] it was 93.7%. For the same molecule, the growth is 84.2% in assay [8]; 107% in assay [9]; 96.4% in assay [10]; 34% in assay [11]; 41.4% in assay [19]; 95.3% in assay [13]. For the same molecule, the growth in [14] was 90%; in assay [15], 81.6%; in [18] it was 104%.

The values above are taken from PubChem BioAssay (NCI).
